# Source: PubChem BioAssay (EPA / NIEHS)
# Activity calls are given as the source filed them. How the source made its calls: active means hit-call score of the fitted dose curve at least 0.9, where 1 is the maximum; inactive means score below 0.9.
# What was measured:
# [1] = ATG_CRE_CIS: Attagene CIS-FACTORIAL HepG2 Assay for human cAMP Responsive Element (CRE) binding protein 3 (AID 2282926); conditions: HepG2 CRE cis-reporter, Attagene multiplexed mRNA; actives raise or lower the signal
# Procedure, shortened: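 HepG2 cells transiently transfected with cis-element-driven multiple reporter transcription units; CRE reporter mRNA measured 24 h after dosing by RT-PCR, 6-FAM labelling, HpaI digestion and capillary electrophoresis. Bidirectional fit versus DMSO baseline.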
# [2] = molecular target: CCAAT/enhancer-binding protein beta (Homo sapiens) (UniProt P17676); experiment: ATG_C_EBP_CIS: Attagene CIS-FACTORIAL HepG2 Assay for human CCAAT/Enhancer Binding Protein (C/EBP) beta (AID 2282927); conditions: HepG2 Attagene cis-factorial transcription factor reporter; actives raise or lower the signal
# Sequence of CCAAT/enhancer-binding protein beta (Homo sapiens) (P17676 whole entry, looked up): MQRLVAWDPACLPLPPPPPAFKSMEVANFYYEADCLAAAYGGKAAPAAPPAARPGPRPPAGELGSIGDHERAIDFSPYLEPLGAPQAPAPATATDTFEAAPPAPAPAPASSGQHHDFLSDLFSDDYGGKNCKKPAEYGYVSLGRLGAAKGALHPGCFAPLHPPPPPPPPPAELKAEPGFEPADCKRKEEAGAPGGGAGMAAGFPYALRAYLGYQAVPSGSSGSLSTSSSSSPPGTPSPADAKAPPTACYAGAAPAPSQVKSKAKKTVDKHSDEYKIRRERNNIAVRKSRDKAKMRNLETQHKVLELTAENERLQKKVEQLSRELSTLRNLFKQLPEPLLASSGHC
# Procedure, shortened: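 HepG2, transient MRTU transfection, 24 h treatment. RT-PCR plus CE fluorescence; DMSO negative control, bidirectional fit.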
# [3] = ATG_CMV_CIS: Attagene CIS-FACTORIAL HepG2 Assay for human CMV (Internal Marker) (AID 2282928); conditions: HepG2 CMV promoter reporter, transcription factor profiling; actives raise or lower the signal;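 further: endpoint acts as a background internal control marker rather than a target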
# Procedure, shortened: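 Endogenous transcription factor activity read in HepG2 via transfected cis-promoter reporter units. After 24 h dosing, reporter mRNA measured by RT-PCR/capillary electrophoresis; gain or loss of signal fit relative to DMSO.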
# [4] = ATG_DR4_LXR_CIS: Attagene CIS-FACTORIAL HepG2 Assay for human Liver X Receptor (LXR), DR4 submotif (AID 2282929); conditions: HepG2 Attagene DR4 cis-reporter, mRNA transcription; actives raise or lower the signal
# Procedure, shortened: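 HepG2, transient MRTU transfection, cis-element (DR4) promoter; 24 h compound exposure; total RNA → oligo(dT) RT → PCR → 6-FAM primer extension → HpaI cut → CE. Gain/loss vs DMSO, bidirectional fit.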
# [5] = molecular target: Aryl hydrocarbon receptor (Homo sapiens) (UniProt P35869); experiment: ATG_Ahr_CIS: Attagene CIS-FACTORIAL HepG2 Assay for human Aryl Hydrocarbon Receptor (Ahr) (AID 2282930); conditions: HepG2 AhR cis-factorial reporter transcription; actives raise or lower the signal
# Sequence of Aryl hydrocarbon receptor (Homo sapiens) (P35869 whole entry, looked up): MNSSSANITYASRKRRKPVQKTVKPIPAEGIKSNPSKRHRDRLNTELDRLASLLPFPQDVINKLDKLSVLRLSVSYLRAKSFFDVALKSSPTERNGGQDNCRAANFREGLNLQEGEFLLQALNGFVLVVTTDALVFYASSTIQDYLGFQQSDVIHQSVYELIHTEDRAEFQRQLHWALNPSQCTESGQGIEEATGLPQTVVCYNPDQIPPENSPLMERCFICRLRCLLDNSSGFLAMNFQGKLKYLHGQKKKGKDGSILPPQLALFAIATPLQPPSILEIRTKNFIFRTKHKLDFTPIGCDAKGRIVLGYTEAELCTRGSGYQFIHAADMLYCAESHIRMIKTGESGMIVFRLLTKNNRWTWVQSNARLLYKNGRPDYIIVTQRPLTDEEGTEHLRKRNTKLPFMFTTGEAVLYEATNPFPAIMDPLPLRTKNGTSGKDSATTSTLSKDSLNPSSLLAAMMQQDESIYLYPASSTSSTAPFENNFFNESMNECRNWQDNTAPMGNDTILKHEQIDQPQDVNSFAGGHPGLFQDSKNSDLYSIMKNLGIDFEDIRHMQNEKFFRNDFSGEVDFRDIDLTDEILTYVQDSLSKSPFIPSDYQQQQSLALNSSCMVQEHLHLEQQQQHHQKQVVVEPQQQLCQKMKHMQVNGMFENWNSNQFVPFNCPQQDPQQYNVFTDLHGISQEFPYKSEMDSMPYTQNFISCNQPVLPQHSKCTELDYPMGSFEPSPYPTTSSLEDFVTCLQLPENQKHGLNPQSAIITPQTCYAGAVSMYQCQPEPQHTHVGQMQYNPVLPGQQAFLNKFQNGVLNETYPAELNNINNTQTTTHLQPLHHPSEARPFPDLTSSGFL
# Procedure, shortened: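 Endogenous factor activity is tracked through cis-promoter reporter units transfected into HepG2 cells. Transcript levels at 24 h are read by fluorescent RT-PCR and capillary electrophoresis, with activity in either direction scored relative to DMSO.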
# [6] = ATG_AP_1_CIS: Attagene CIS-FACTORIAL HepG2 Assay for human Activator Protein 1 (AP-1) (AID 2282931); conditions: HepG2 Attagene cis-factorial AP-1 reporter mRNA; actives raise or lower the signal
# Procedure, shortened: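 Transient MRTU transfection of HepG2 → 24 h chemical treatment → RNA isolation, RT-PCR, 6-FAM labelling, HpaI digest → capillary electrophoresis. Fit: bidirectional, DMSO negative control.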
# [7] = ATG_AP_2_CIS: Attagene CIS-FACTORIAL HepG2 Assay for human Activator Protein 2 (AP-2) (AID 2282932); conditions: HepG2 AP-2 cis-reporter, Attagene transcription factor profiling; actives raise or lower the signal
# Procedure, shortened: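 Multiplexed mRNA reporter assay in HepG2: cis-regulated units report endogenous factor activity after 24 h treatment. Fluorescence from capillary electrophoresis of RT-PCR products gives the signal, with DMSO as baseline.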
# [8] = ATG_BRE_CIS: Attagene CIS-FACTORIAL HepG2 Assay for human Bone Morphogenetic Protein (BMP) Response Element (BRE) (AID 2282933); conditions: HepG2 BMP response element reporter, Attagene transcription factor profiling; actives raise or lower the signal
# Procedure, shortened: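 Transient MRTU transfection of human HepG2 liver cells; 24 h compound treatment; total RNA isolated, reverse-transcribed, PCR-amplified, 6-FAM labelled, HpaI-cut, capillary electrophoresis. DMSO = negative control/baseline, bidirectional fit.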
# [9] = molecular target: Retinoic acid receptor alpha (Homo sapiens) (UniProt P10276); experiment: ATG_DR5_RAR_CIS: Attagene CIS-FACTORIAL HepG2 Assay for human Retinoic Acid Receptor Alpha (RARE), DR5 submotif (AID 2282934); conditions: HepG2 Attagene cis-factorial RARE DR5 reporter, mRNA; actives raise or lower the signal
# Sequence of Retinoic acid receptor alpha (Homo sapiens) (P10276 whole entry, looked up): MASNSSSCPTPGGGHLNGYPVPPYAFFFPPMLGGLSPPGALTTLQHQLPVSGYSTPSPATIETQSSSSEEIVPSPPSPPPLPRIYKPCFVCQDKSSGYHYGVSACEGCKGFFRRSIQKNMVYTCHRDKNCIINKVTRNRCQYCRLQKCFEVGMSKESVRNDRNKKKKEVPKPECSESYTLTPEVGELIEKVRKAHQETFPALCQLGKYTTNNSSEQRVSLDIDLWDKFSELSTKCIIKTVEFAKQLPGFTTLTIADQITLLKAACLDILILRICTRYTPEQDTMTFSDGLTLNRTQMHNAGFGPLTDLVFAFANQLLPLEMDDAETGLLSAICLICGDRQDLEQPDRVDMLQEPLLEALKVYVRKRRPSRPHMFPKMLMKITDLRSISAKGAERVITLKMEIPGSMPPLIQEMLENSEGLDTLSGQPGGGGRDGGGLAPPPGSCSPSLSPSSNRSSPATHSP
# Procedure, shortened: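 After 24 h of chemical exposure, transiently transfected HepG2 cells were lysed for total RNA; the DR5-regulated reporter transcript was quantified via RT-PCR and capillary electrophoresis, with activity fitted bidirectionally against DMSO.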
# [10] = molecular target: Transcription factor E2F1 (Homo sapiens) (UniProt Q01094); experiment: ATG_E2F_CIS: Attagene CIS-FACTORIAL HepG2 Assay for human E2F Transcription Factor 1 (AID 2282935); conditions: HepG2 Attagene cis-reporter, E2F reporter RNA transcripts; actives raise or lower the signal
# Sequence of Transcription factor E2F1 (Homo sapiens) (Q01094 whole entry, looked up): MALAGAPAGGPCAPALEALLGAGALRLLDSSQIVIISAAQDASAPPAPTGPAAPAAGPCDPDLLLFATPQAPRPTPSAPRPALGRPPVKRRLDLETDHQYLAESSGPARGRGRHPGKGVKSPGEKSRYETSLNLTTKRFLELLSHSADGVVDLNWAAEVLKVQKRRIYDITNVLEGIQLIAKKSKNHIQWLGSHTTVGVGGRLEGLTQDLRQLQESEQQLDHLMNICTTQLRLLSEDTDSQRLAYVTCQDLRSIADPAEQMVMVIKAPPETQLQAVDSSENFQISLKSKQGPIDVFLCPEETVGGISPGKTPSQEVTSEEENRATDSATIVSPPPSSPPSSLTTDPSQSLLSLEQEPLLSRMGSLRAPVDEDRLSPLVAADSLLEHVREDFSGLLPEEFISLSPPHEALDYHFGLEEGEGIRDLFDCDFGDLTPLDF
# Procedure, shortened: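 Measures reporter transcript levels via RT-PCR with capillary electrophoresis detection in HepG2 cells harboring cis-regulated reporter units; 24 h post-dose; bidirectional curve fitting with DMSO as baseline.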
# [11] = ATG_E_Box_CIS: Attagene CIS-FACTORIAL HepG2 Assay for human Enhancer Box (E-box) (AID 2282936); conditions: HepG2 E-box cis-reporter transcription, actives raise or lower the signal
# Procedure, shortened: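 First, HepG2 cells receive multiple cis-regulated reporter constructs by transient transfection. Next, chemicals are applied for 24 h. Finally, reporter mRNA is quantified via RT-PCR and capillary electrophoresis, with DMSO as baseline.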
# [12] = ATG_M_61_CIS: Attagene CIS-FACTORIAL HepG2 Assay for M61 Transcription Factor (Internal Marker) (AID 2282937); conditions: HepG2 Attagene CIS-FACTORIAL M61 internal marker reporter; actives raise or lower the signal
# Procedure, shortened: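 Human liver HepG2, transient MRTU transfection (cis promoter elements), 24 h compound. Total RNA → oligo(dT) RT → PCR → FAM label → HpaI → CE. Internal background marker; bidirectional fitting, DMSO = baseline.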
# [13] = ATG_EGR_CIS: Attagene CIS-FACTORIAL HepG2 Assay for human Early Growth Response 1 (EGR1) (AID 2282938); conditions: HepG2 Attagene CIS-FACTORIAL EGR reporter mRNA; actives raise or lower the signal
# Procedure, shortened: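 Transient transfection of human HepG2 with multiple cis-regulated reporter units, chemical exposure 24 h, total RNA isolated. Reverse transcription, PCR, fluorescent labelling and capillary electrophoresis quantify reporter transcripts; activity fitted bidirectionally against DMSO.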
# [14] = ATG_M_19_CIS: Attagene CIS-FACTORIAL HepG2 Assay for M19 Transcription Factor (Internal Marker) (AID 2282939); conditions: HepG2 Attagene CIS-FACTORIAL M19 internal marker reporter; actives raise or lower the signal
# Procedure, shortened: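 Transfect HepG2 with MRTU reporter library → dose chemical, 24 h → isolate total RNA, reverse-transcribe with oligo(dT) → PCR, 6-FAM label, HpaI cut (2 h, 37 C) → capillary electrophoresis. Bidirectional fit vs DMSO.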
# [15] = ATG_ERE_CIS: Attagene CIS-FACTORIAL HepG2 Assay for Estrogen Response Element (ERE) (AID 2282940); conditions: HepG2 ERE cis-reporter, Attagene RNA transcript; actives raise or lower the signal
# Procedure, shortened: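 Transient MRTU transfection of human HepG2; cis-element promoters; 24 h dosing; total RNA → RT (oligo dT) → PCR → 6-FAM primer extension → HpaI digest → CE fluorescence. Bidirectional fit, DMSO baseline.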
# [16] = ATG_Ets_CIS: Attagene CIS-FACTORIAL HepG2 Assay for human Erythroblast Transformation Specific (ETS) (AID 2282941); conditions: HepG2 ETS cis-reporter transcription, actives raise or lower the signal
# Procedure, shortened: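 Steps: transfect HepG2 with multiple reporter units; treat compound 24 h; isolate RNA, DNase-treat, reverse-transcribe; PCR-amplify, label with 6-FAM, digest with HpaI; separate by capillary electrophoresis. Activity fitted both directions versus DMSO.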
# [17] = molecular target: Hepatocyte nuclear factor 3-beta (Homo sapiens) (UniProt Q9Y261); experiment: ATG_FoxA2_CIS: Attagene CIS-FACTORIAL HepG2 Assay for human Forkhead box A2 (FOXA2) (AID 2282942); conditions: HepG2 cis-reporter transcription factor activity, 24 h; actives raise or lower the signal
# Sequence of Hepatocyte nuclear factor 3-beta (Homo sapiens) (Q9Y261 whole entry, looked up): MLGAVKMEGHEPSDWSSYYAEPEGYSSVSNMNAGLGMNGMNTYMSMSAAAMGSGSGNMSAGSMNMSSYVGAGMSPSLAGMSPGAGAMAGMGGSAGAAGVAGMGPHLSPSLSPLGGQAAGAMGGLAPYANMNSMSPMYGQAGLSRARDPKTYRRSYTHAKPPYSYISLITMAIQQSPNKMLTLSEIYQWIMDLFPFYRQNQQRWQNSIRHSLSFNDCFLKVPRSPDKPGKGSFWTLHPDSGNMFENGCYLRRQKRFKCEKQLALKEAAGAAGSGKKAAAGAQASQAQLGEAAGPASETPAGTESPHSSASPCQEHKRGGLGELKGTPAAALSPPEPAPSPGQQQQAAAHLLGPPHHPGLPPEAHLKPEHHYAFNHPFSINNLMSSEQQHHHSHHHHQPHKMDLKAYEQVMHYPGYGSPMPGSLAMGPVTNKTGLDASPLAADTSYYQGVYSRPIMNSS
# Procedure, shortened: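 Transient MRTU transfection of HepG2 liver cells; 24 h treatment; total RNA → oligo(dT) RT → PCR → FAM primer extension → HpaI cut → CE. Bidirectional fit vs DMSO.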
# [18] = ATG_FoxO_CIS: Attagene CIS-FACTORIAL HepG2 Assay for human Forkhead box O (FoxO) (AID 2282943); conditions: HepG2 Attagene cis-reporter, FoxO element, mRNA; actives raise or lower the signal
# Procedure, shortened: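 Transfected HepG2 reporter cells exposed to test chemical for 24 h; reporter RNA measured by reverse transcription, PCR and fluorescent capillary electrophoresis; curves fitted for increases and decreases against DMSO.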
# [19] = ATG_GATA_CIS: Attagene CIS-FACTORIAL HepG2 Assay for human GATA Binding Protein (AID 2282944); conditions: HepG2 GATA cis-element reporter, Attagene multiplex mRNA; actives raise or lower the signal
# Procedure, shortened: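 Transient MRTU transfection, HepG2, 24 h compound exposure. Total RNA → oligo(dT) RT → PCR → 6-FAM primer extension → HpaI cut → CE. Bidirectional fit vs DMSO.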
smiles,measurement,setting,value
O=C(O)c1ccc(C(=O)O)c(C(=O)O)c1,outcome,[1],inactive
same,outcome,[2],inactive
same,outcome,[3],inactive
same,outcome,[4],inactive
same,outcome,[5],inactive
same,outcome,[6],inactive
same,outcome,[7],inactive
same,outcome,[8],inactive
same,outcome,[9],inactive
same,outcome,[10],inactive
same,outcome,[11],inactive
same,outcome,[12],inactive
same,outcome,[13],inactive
same,outcome,[14],inactive
same,outcome,[15],inactive
same,outcome,[16],inactive
same,outcome,[17],inactive
same,outcome,[18],inactive
same,outcome,[19],inactive
CC(=O)c1ccc(O)cc1,outcome,[1],inactive
same,outcome,[2],inactive
same,outcome,[3],inactive
same,outcome,[4],inactive
same,outcome,[5],inactive
same,outcome,[6],inactive
same,outcome,[7],inactive
same,outcome,[8],inactive
same,outcome,[10],inactive
same,outcome,[11],inactive
same,outcome,[12],inactive
same,outcome,[13],inactive
same,outcome,[14],inactive
same,AC50,[15],26.5 µM (active)
same,outcome,[16],inactive
same,outcome,[17],inactive
same,outcome,[18],inactive
same,outcome,[19],inactive
C=CCOCC(O)CO (configuration not stated),outcome,[1],inactive
same,AC50,[2],100 µM (active)
same,outcome,[3],inactive
same,outcome,[4],inactive
same,outcome,[5],inactive
same,outcome,[6],inactive
same,outcome,[7],inactive
same,outcome,[8],inactive
same,AC50,[10],149 µM (active)
same,outcome,[11],inactive
same,outcome,[13],inactive
same,outcome,[14],inactive
same,outcome,[15],inactive
same,outcome,[16],inactive
same,outcome,[17],inactive
same,outcome,[18],inactive
same,AC50,[19],164 µM (active)
C=CC(C)CCCC(C)(C)O (configuration not stated),outcome,[1],inactive
same,outcome,[2],inactive
same,outcome,[3],inactive
same,outcome,[4],inactive
same,outcome,[5],inactive
same,outcome,[6],inactive
same,outcome,[7],inactive
same,outcome,[8],inactive
same,outcome,[10],inactive
same,outcome,[11],inactive
same,outcome,[12],inactive
same,outcome,[13],inactive
same,outcome,[14],inactive
same,outcome,[15],inactive
same,outcome,[16],inactive
same,outcome,[17],inactive
same,outcome,[18],inactive
same,outcome,[19],inactive
